PLK1 PBD block: blocks phosphopeptide binding to human PLK1 polo-box domain. P53350. Plk1 PBD binding of FITC phosphopeptide, fluorescence polarization. Potency, µM, actives largely listed as inhibitors. hit rate 2.8% among 360,000; also: series mostly up to about 57 µM; nearly all actives have a fitted effect of over 65% in size
Target sequence (P53350 whole entry, looked up, the tested form may be a part): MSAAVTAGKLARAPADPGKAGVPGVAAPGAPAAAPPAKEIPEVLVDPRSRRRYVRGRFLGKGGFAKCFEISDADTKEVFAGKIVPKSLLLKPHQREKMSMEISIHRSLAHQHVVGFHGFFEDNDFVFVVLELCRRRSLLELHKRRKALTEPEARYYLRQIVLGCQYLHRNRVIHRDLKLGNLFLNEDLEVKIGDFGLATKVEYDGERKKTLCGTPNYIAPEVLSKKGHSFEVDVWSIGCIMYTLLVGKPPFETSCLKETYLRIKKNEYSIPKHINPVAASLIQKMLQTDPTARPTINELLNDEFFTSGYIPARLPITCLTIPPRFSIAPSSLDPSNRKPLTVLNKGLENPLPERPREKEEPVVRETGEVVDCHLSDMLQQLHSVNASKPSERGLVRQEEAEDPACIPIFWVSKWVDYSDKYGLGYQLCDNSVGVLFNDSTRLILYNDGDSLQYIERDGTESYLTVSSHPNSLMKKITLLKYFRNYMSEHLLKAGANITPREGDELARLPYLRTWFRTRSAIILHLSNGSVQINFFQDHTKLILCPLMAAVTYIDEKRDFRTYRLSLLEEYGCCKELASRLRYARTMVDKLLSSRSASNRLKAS
Sfp PPTase inh: blocks B. subtilis Sfp PPTase activity; Q9F4F7; Biochemical Sfp PPTase activity, qHTS; Potency, µM, hits mostly inhibitors; AID 1490; hit rate 3.5% among 310,000;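 also: the enzyme is Sfp with the accession as filed and its product quenches rhodamine fluorescence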
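After 15 min at room temperature with compound, 15 nM Sfp received 5 uM rhodamine-CoA plus 12.5 uM BHQ-2-ybbR (50 mM Hepes pH 7.6, 10 mM MgCl2). Rate came from the fluorescence difference over 30 min, ex 525/em 598 nm.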
Tau fluor counter: counter-screen for tau fibril formation inhibitors; Potency, µM (titrated, usually from 57.7 µM); tau K18 P301L Alexa594 fluorescence, heparin fibrillization; hit rate 0.93% among 280,000; also: nearly all actives have a fitted effect of over 55% in size
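Human tau K18 P301L (15 uM unlabeled, 0.24 uM Alexa 594-labeled) in 100 mM sodium acetate pH 7 with 20 uM heparin, 6 hr at 37 C. ThT 30 uM added, 1 hr ambient; Alexa 594 FP and total fluorescence read at 555/632 nm.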
VDR inhibitor: vitamin D3 receptor (human) inhibition | hit rate 0.93% among 400,000 | P11473 | Potency, µM, hits mostly inhibitors | VDR-SRC2-3 peptide fluorescence polarization, 2 h
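Two reagent solutions held at 4 deg C in the dark were dispensed, compounds pinned at 23 nl, and the mixture incubated 2 h at room temperature. Read-out: fluorescence polarization of VDR–SRC2-3 peptide binding.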
Tau ThT inhib: inhibitors of human tau fibril formation, thioflavin T binding | P10636 | hit rate 2.1% among 270,000 | recombinant tau K18 P301L, heparin-induced fibrillization, ThT fluorescence | AID 1460 | Potency, µM (titrated, usually from 57.4 µM), usual class: inhibitors; also: nearly all actives have a fitted effect of over 55% in size
Target sequence (P10636 561-689 P618L limits assumed): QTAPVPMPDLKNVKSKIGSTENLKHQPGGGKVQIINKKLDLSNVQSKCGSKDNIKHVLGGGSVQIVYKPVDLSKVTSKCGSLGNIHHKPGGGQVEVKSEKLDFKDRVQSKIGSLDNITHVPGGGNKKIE
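Using a mix of unlabeled (15 uM) and Alexa 594-labeled (0.24 uM) tau K18 P301L, heparin-triggered fibrillization over 6 hr at 37 C was scored by ThT fluorescence.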
Tau fibril FP: tau fibrillization inhibition (FP); P10636; K18 P301L tau heparin fibrillization, Alexa594 FP, 6 h; hit rate 0.39% among 280,000; Potency, µM (series often up to 57.7 µM), hits mostly inhibitors; also: nearly all actives have a fitted effect of over 55% in size
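Steps: dispense K18 P301L tau (15 uM plus 0.24 uM Alexa 594 tracer, final) in pH 7 sodium acetate; add compound; add heparin (20 uM final); incubate 6 hr, 37 C; add ThT (30 uM final); after 1 hr ambient, read FP.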
Hits are given with their value; n = inactive; u = inconclusive; x = no result given; ! = not confirmed by another sample; [ ] = dose if it differs, or a comment. The list is not random: actives were taken first. Their share in the collection is about 6%. Calls follow the shape of the dose curve; as a rule, active = well fitted curve in the direction sought with a large enough effect; inconclusive = small, poorly fitted or top-dose-only effect, or another doubt; inactive = no such curve, though single readings can be large; an effect the other way counts as inactive or inconclusive.

SMILES	PLK1 PBD block	Sfp PPTase inh	Tau fluor counter	VDR inhibitor	Tau ThT inhib	Tau fibril FP
COc1ccc(C2C=C3CNS(=O)(=O)C3CC2OC(=O)c2cccc(C)c2)cc1 (stereo not given)	x	n	x	n	x	x
COc1cc(/C=N/NC(=O)Cc2ccccc2)cc([N+](=O)[O-])c1O	n	n	x	n	x	x
NS(=O)(=O)c1ccc(CCNCc2cc(Br)ccc2OCc2ccccc2F)cc1	n	50µM	n	n	n	n
O=C(NCc1ccco1)c1cccnc1Cl	n	n	n	n	n	n
COc1cc2nc(N3CCN(C(=O)C4COc5ccccc5O4)CC3)nc(N)c2cc1OC (stereo not given)	n	56.2µM	u	n	u	n
COc1ccc(C2/C=C\CN([S+](=O)([O-])c3ccc4ccccc4c3)C(C)C(=O)N2Cc2ccc(F)cc2)cc1 (stereo not given)	x	n	x	n	x	x
CC(C)C[C@H]1COc2cc(N3CC[C@H](O)C3)ccc2S(=O)(=O)N1	n	x	x	x	x	x
Cc1cccc(OCCn2c(=S)[nH]c3ccccc32)c1	6µM	6.3µM	n	u	n	n
COc1cc(/C=C(\C#N)c2nc(-c3cc4ccccc4oc3=O)cs2)ccc1O	n	n	u	n	3.5µM	n
COCCN(C(=O)COC(=O)c1cc2c(s1)CCC2)c1c(N)n(Cc2ccccc2)c(=O)[nH]c1=O	9.5µM	x	x	n	x	x
COc1cc(/C=C2\C(=O)NN(c3ccccc3)C2=O)ccc1OCC(N)=O	x	n	n	x	u	n
Cc1ccc(CNc2ccc(N3CCOCC3)cc2)s1	n	n	n	n	u	n
C[C@H](CO)N1C[C@H](C)[C@@H](CN(C)C(=O)Nc2ccc3c(c2)OCO3)Oc2c(NC(=O)Nc3ccc(C(F)(F)F)cc3)cccc2C1=O	n	x	x	n	x	x
COc1ccc(-c2noc(Cn3c(=O)c4ccccc4n(CC(=O)Nc4cccc(OC)c4)c3=O)n2)cc1	x	x	n	n	n	u
Cc1cc(C(=O)NNC(=O)[C@H](C)NC(=O)c2ccc(Br)cc2)c(C)o1	n	x	x	n	x	x
O=[N+]([O-])c1ccc(C2=NN(c3ccccc3)C(c3ccco3)C2)cc1 (stereo not given)	n	n	n	n	5µM	n
COc1cc([N+](=O)[O-])cc(/C=N/NC(=O)c2ccc(C)nc2)c1O	n	n	n	n	11.2µM	n
O=C(NCc1ccco1)c1c[nH]c2ccc(S(=O)(=O)Nc3ccc(F)cc3F)cc2c1=O	x	x	u	n	n	u
C/C(=N\NC(=O)c1ccccc1F)c1ccc2c(c1)Nc1ccccc1S2	n	n	3.5µM[quencher]	n	2µM	u
O=C(O)c1c(C(=O)O)c2ccccc2[nH]c1=O	x	n	n	n	n	n
COc1ccc(OCC(=O)Nc2ccc(N3CCCCC3)cc2)cc1	u	n	n	u	u	n
COc1ccc(/C=C(\CC(=O)O)c2nc3ccccc3s2)cc1O	n	n	n	n	u	n
CSc1nsc(SC)c1C(=O)NCCNS(=O)(=O)c1ccc(C)cc1	n	50µM	n	n	n	n
CCOC(=O)C1CCN(C(C(=O)NC2CCCCC2)c2ccc(OC)cc2)CC1 (stereo not given)	26.7µM	n	n	n	n	n
CCCC(c1c(C)n(C)n(-c2ccccc2)c1=O)c1c(C)n(C)n(-c2ccccc2)c1=O	2.4µM	n	n	n	n	n
SMILES	PLK1 PBD block	Sfp PPTase inh	Tau fluor counter	VDR inhibitor	Tau ThT inhib	Tau fibril FP
CC(/C=C/c1ccco1)=N\NC(=O)c1cccnc1	n	56µM	n	n	28µM	u
Cc1ccc(S(=O)(=O)N(C)CC(=O)OCC(=O)NC(=O)Nc2ccc3c(c2)OCCO3)cc1	27µM	n	n	u	n	n
NS(=O)(=O)c1ccc(N/N=C/c2cn(-c3ccccc3)nc2-c2cccs2)cc1	n	n	12.6µM[quencher]	n	15.8µM	n
O=C(Cc1ccccc1)N/N=C/c1cc(Br)cc(Br)c1O	n	n	x	n	x	x
COc1ccc(NC(=O)Nc2nnc(-c3ccccc3SCc3ccccc3)s2)cc1	n	n	3.5µM[quencher]	n	n	u
O=Nc1c(O)[nH]c2ccc(F)cc12	n	n	n	n	n	n
CNc1ncnc2c1ncn2[C@H]1CN(Cc2ccc3c(c2)OCO3)C[C@@H](CO)O1	n	x	x	x	x	x
COc1ccc2c(c1)C(=O)[C@H](OC(=O)NS(=O)(=O)c1ccc(F)cc1)[C@@H](c1ccc(OC)c(Br)c1)O2	x	n	n	n	n	n
COc1ccc(C(=O)Nc2ccc([N+](=O)[O-])cn2)cc1OC	n	n	n	n	u	n
O=C(Nc1ccncc1)Nc1cccc(C(F)(F)F)c1	n	n	x	n	x	x
Oc1nc(Nc2ccccc2)sc1/C=C1\C=Nc2ccccc21	n	n	8.91µM[quencher]	n	3.55µM	n
O=C(Cn1c2ccccc2c(=O)c2ccccc21)Nc1cccc(F)c1	10.6µM	n	n	u	n	n
Cc1ccc(CNC(=O)C2(CC(C)C)C=CCN2C(=O)c2ccccc2)o1 (stereo not given)	x	40µM	n	x	u	n
CC1=C(C(=O)OCc2ccccc2)C(c2ccc([N+](=O)[O-])cc2)NC(=O)N1CCCCCC(=O)O (stereo not given)	n	45µM!	n	n	n	n
c1csc(CNc2ncncc2-c2ccoc2)c1	x	n	x	50µM	x	x
CN1C(=O)c2ccc(NC(=O)CSc3ccccc3)cc2C1=O	n	n	x	n	x	x
COCCSc1ccccc1C(=O)Nc1ccccc1C(C)C	n	18µM	n	n	n	n
COc1ccc(-c2n[nH]c(C(F)(F)F)c2-c2cc3ccccc3o2)c(O)c1	n	n	u	n	17.8µM	n
CCSc1ncc(/C=N/Nc2ccc([N+](=O)[O-])cc2)n1C	n	n	u	n	0.89µM	n
CO[C@H]1COC(=O)[C@H](C)NC(=O)[C@@H](C)COC(=O)C/C=C\[C@@H]1C	x	n	n[11.6 µM]	x	n[11.5 µM]	n[11.6 µM]
O=C(/C=C/c1cccnc1)c1ccc(O)cc1	n	n	n	n	u	n
COc1ccc(C(=O)NC(=S)Nc2nnn(C)n2)cc1	u	56µM	n	n	n	n
Cc1cc(C)n2c(Nc3ccccc3)c(-c3ccc(C)o3)nc2n1	x	x	x	n	x	x
COC(=O)C1CSc2[nH]c(=O)sc2C1c1ccc(O)c(OC)c1 (stereo not given)	u	56µM	n	n	n	n
CSc1nn(Cc2ccc(Br)cc2)c(N(C(C)=O)C(C)=O)c1S(=O)(=O)c1ccccc1	x	x	n	n	u	u
SMILES	PLK1 PBD block	Sfp PPTase inh	Tau fluor counter	VDR inhibitor	Tau ThT inhib	Tau fibril FP
COc1cccc(Cn2c(=O)c(-c3cn(C)c4ccccc34)nc3cnc(N4CCNCC4)nc32)c1	x	u	x	n	x	x
CC(C)(C)c1ccc(-c2nc(C=O)c3ccccn23)cc1	n	n	n	n	u	n
Cc1ccc(Cl)cc1NC(=O)c1ccc2nc(CCc3ccccc3)oc2c1	x	x	n	n	n	n
CC1Cc2ccccc2N1C(=O)CSC1=NCCS1 (stereo not given)	u	n	n	71µM	u	u
COC(=O)C1=C(C)N(Cc2ccc(OC)c(OC)c2)C(=O)C1	21µM	n	n	n	n	n
CC(C)CCNc1nc(N)c([N+](=O)[O-])c(N2CCCCCC2)n1	n	n	x	n	x	x
Cc1ccc2nc(Nc3ccc(C)c(C)c3)c3nncn3c2c1	n	n	x	n	x	x
CC1=CC(C)(C)N2C(=O)C(=Nc3ccc(O)cc3)c3cccc1c32	4.7µM	u	u	u	13µM	28µM
CCn1c(O)c(/C=N/n2cnnc2)sc1=S	n	45µM	n	n	u	n

High-throughput results: PubChem, National Center for Advancing Translational Sciences (NCATS)
